Assay results published in PubChem BioAssay AID602379 (National Center for Advancing Translational Sciences (NCATS), 2012).

What follows are molecules tested against Pyruvate kinase PKLR (Homo sapiens) (UniProt P30613) (assay: qHTS for Activators of Human Muscle Isoform Pyruvate Kinase: Extended Characterization against Liver Pyruvate Kinase). Conditions: purified hPK-L, ATP via Kinase-Glo luminescence, 1 h; series mostly up to 57.3 µM; activity change, positive = activation: at the top concentration; active means well fitted curve in the direction sought with a large enough effect; inactive means no such curve, though single readings can be large or run the other way.
Chain of Pyruvate kinase PKLR (Homo sapiens) (P30613 whole entry, looked up, canonical isoform): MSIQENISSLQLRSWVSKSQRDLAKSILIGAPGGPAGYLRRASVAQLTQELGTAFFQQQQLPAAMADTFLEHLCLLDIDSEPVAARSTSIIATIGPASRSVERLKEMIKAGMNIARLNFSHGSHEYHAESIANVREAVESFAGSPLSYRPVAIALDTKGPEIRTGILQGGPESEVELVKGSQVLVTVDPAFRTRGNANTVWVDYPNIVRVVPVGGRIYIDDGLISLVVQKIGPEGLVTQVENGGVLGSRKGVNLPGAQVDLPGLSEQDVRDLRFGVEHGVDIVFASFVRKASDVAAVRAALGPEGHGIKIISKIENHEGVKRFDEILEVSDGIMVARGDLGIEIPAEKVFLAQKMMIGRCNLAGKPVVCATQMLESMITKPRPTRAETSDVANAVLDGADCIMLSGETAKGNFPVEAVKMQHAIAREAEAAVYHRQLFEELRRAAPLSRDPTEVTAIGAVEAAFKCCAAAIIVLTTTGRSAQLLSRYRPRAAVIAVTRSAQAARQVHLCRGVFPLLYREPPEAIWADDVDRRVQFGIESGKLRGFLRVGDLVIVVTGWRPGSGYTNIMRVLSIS
Description: Human pyruvate kinase liver (hPK-L) enzyme was supplied as a highly purified (>95% pure) preparation from Harvard Medical School and assayed for its ability to generate ATP from ADP using phosphoenolpyruvate (PEP) as a substrate. ATP generation was detected in a coupled reaction by luciferase-mediated luminescence, an ATP-dependent process. Pyruvate kinase substrates, PEP and ADP, were present in the assay at Km and approximately 10-fold below Km respectively. The enzyme was assayed at an intermediate level of activity to screen for both inhibitors and activators. NIH Chemical Genomics Center [NCGC] NIH Molecular Libraries Probe Centers Network [MLPCN] MLPCN Grant: MH085679 Assay Submitter (PI): Matthew G. Vander Heiden, Harvard Medical School
Three uL of substrate mix (at r.t.) in assay buffer (50 mM Imidazole pH7.2, 50 mM KCl, 7 mM MgCl2, 0.01% Tween 20, 0.05% BSA) was dispensed into white solid bottom 1,536 well microtiter plates so that the final concentrations of substrates in the assay were 0.1 mM ADP and 0.5 mM PEP. 23 nL of compound were delivered by a pin tool and 1 uL of enzyme mix (final concentration of 0.1 nM) in assay buffer (4 degree Celsius) was added. Plates were incubated at room temperature for 1 hour. Two uL of detection mix (Kinase-Glo, Promega; at 4 degree Celsius protected from light) was added and luminescence read by a ViewLux (Perkin Elmer) at 1 second exposure/plate. Data were normalized to the uninhibited (row 31). Additionally, a no enzyme and 5-fold enzyme control was dispensed in row 32, split equally between the two conditions.

Activity change, positive = activation, inactive:
Cc1cc2c(s1)c1cnn(Cc3ccc(F)cc3F)c(=O)c1n2C 5.82%, Cc1cc2c(s1)c1cnn(Cc3cc(F)ccc3F)c(=O)c1n2C 5.89%, Cc1cc2c(s1)c1cnn(Cc3cc(F)c(F)cc3F)c(=O)c1n2C 5.78%, COc1cccc(Cn2ncc3c4sc(S(C)=O)cc4n(C)c3c2=O)c1 (stereo not given) 5.38%, Cc1cc2c(s1)c1cnn(Cc3c(Cl)ccc(C)c3F)c(=O)c1n2C 13.2%
